Hits are enriched below; roughly 31% of the tested compounds scored in any of these assays.
PLAP activator: human PLAP activation; P05187; purified PLAP enzyme, luminescent substrate read-out; hits give high values; activation fold at 20 µM; hit rate 1.2% among 96,000; AID 696; in the data active = activation fold above about 2
CYP2C19 inh: inhibitors of human CYP2C19; P33261; CYP2C19 Supersomes, luciferin-H EGE luminescence, 30 min; inhibition, % at 5 µM; hit rate 21% among 96,000;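 active = CYP2C19 inhibition above a set limit at 5 µM in the primary screen, cut at about 50% in these data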
Target sequence (P33261 whole entry, looked up): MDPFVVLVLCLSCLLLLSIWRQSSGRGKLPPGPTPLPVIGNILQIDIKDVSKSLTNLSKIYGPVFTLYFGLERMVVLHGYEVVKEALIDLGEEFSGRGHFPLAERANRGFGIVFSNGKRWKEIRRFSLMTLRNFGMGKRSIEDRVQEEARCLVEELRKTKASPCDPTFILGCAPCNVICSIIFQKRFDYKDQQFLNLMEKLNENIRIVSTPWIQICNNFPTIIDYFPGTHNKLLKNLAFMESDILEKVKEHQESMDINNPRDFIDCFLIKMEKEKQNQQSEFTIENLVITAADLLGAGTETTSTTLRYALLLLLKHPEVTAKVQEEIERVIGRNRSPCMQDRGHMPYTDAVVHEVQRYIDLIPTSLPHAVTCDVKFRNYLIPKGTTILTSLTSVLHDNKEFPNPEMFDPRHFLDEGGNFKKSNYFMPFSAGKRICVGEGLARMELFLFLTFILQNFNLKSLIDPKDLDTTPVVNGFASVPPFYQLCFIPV
CYP2C9 inh: blocks human cytochrome P450 2C9; CYP2C9 Supersomes, luciferin-H conversion, luminescence; hit rate 20% among 96,000; P11712; inhibition, % at 5 µM; AID 777;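 active = blocking of liver enzyme CYP2C9 beyond about 50% at 5 µM, limit read from the data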
CYP2C9 activ: activators of human CYP2C9 | recombinant CYP2C9, luciferin-H conversion, luminescence; hits give high values; factor 1 = untreated enzyme, 0 = blocked | activation factor at 5 µM | P11712 | hit rate 1.4% among 96,000 | AID 1024;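 active = activation factor of 2 or more for CYP2C9 at a 5 µM dose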
CYP2C19 activ: cytochrome P450 2C19 (human) activation. P33261. recombinant CYP2C19, luciferin-H EGE luminescence; hits give high values; 0 = fully inhibited enzyme, 1 = untreated enzyme. activation factor at 5 µM. 96,000 tested, under 10 active;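 active = activation factor of at least 2 at 5 µM in the primary screen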
Of the large screens only hits and unclear results are named; the others gave an inactive call.

O=C(Oc1ccccc1C(=O)N1CCOCC1)c1cccc(Br)c1	none
C=CCn1c(SCn2nnc3ccccc3c2=O)nc2scc(-c3cccs3)c2c1=O	CYP2C9 inh 72
Cc1sc2nc(CSc3nc4ccccc4c(=O)n3CCCN3CCOCC3)[nH]c(=O)c2c1C	CYP2C19 inh 71, CYP2C9 inh 70
Cc1nc(-c2c(C(F)(F)F)noc2-c2ccc(O)cc2O)cs1	CYP2C19 inh 69
Cn1c2ccccc2c2ncn(CCCN3CCOCC3)c(=O)c21	none
CC(C(=O)c1ccccc1)n1c(N2CCOCC2)nc2c1c(=O)n(C)c(=O)n2C (stereo not drawn)	none
O=C(c1cccc(F)c1)N1CCN(c2cc(N3CCCCC3)c(F)cc2[N+](=O)[O-])CC1	CYP2C19 inh 91, CYP2C9 inh 89
CCOc1ccc(-n2c(SCc3nc(-c4cccs4)no3)nnc2-c2ccncc2)cc1	CYP2C19 inh 92, CYP2C9 inh 94
CCOC(=O)c1ccccc1NC(=O)Cn1cnc2c(oc3ccccc32)c1=O	none
Cc1cccc(C)c1NC(=O)Cn1c(=O)n(CCC(=O)NCc2ccco2)c(=O)c2sccc21	none
COc1cc(NC(=O)c2cccc(Cl)c2)c(OC)cc1NC(=O)CN1CCOCC1	none
COC(=O)CSc1nc2ccccc2c(=O)n1C	none
CC12CCC(c3c(C(=O)O)nn(-c4ccccc4)c31)C2(C)C (stereo not drawn)	none
CC(C)(C)C1CC=C2C(C#N)=C(N)C(C#N)(C#N)C(c3cccs3)C2C1 (stereo not drawn)	CYP2C19 inh 57.3, CYP2C9 inh 89.5
O=C(CSc1nc2c(c(=O)n1-c1ccc(F)cc1)SCC2)NCc1ccco1	none
CCCc1[nH]nc2c1C(C1CCCCC1)C(C#N)=C(N)O2 (stereo not drawn)	none
COC(C(=O)Nc1ccc(F)cc1F)c1ccccc1 (stereo not drawn)	none
Cc1cc(C)n(-c2ccc(C(=O)OCC(=O)Nc3ccc(S(=O)(=O)N4CCCCC4)cc3)cc2)n1	CYP2C19 inh 68, CYP2C9 inh 82
CC(OC(=O)c1cc2sccc2n1C)C(=O)NCc1cccs1 (stereo not drawn)	CYP2C9 inh 77
COc1cc(S(=O)(=O)NC2CCCC2)ccc1Cl	CYP2C19 inh 94, CYP2C9 activ 3
Cc1ccc(SC(C)C(=O)Nc2cccnc2)cc1 (stereo not drawn)	none
CCOC(=O)C1=C(c2ccccc2)NC(SCC(N)=O)=C(C#N)C1c1cccnc1 (stereo not drawn)	CYP2C19 inh 68, CYP2C9 inh 63
O=C(CCN1C(=O)C2C3C=CC(C3)C2C1=O)N1CC(=O)N(CCc2ccccc2)C(=O)C1 (stereo not drawn)	none
CCN1C(=O)/C(=C2\SC(=S)N(CCCOC)C2=O)c2ccccc21	CYP2C9 inh 52
COc1ccc(CS(=O)(=O)/C(Cl)=C(/Cl)C(=O)Nc2ccc(OC)nc2)cc1	CYP2C9 inh 68
CC1Cc2ccccc2N1C(=O)CSc1nnnn1C (stereo not drawn)	none
CCc1c(O)nc(SCC(=O)Nc2ccccc2C)[nH]c1=O	none
CCn1cc(C(=O)NCc2ccccn2)c(=O)c2cc(S(=O)(=O)N3CCCCC3)ccc21	none
CC1=CC(=O)OC1Cc1ccncc1 (stereo not drawn)	none
COC(=O)c1ccc(NC2=CC(=O)CC(C)(C)C2)cc1	CYP2C9 inh 50.8
Cn1nc(C(C)(C)C)cc1C(=O)Nc1nc2c(s1)C(=O)CC(C)(C)C2	none
O=C(C1COc2ccccc2O1)N1CCN(c2ccc(F)cc2)CC1 (stereo not drawn)	CYP2C19 inh 85.8, CYP2C9 inh 74.9
Brc1ccc(Oc2nnnn2-c2ccccc2)cc1	CYP2C19 inh 100, CYP2C9 inh 81
CCc1ccc(N(CC(=O)NC2CCCCC2)S(=O)(=O)c2c(C)noc2C)cc1	none
COc1ccc(NC(=O)c2ccc(-n3cccn3)nc2)cc1	none
CCN(CC)CCCN(Cc1cc2cc(OC)ccc2[nH]c1=O)C(=O)Nc1ccc(F)cc1	CYP2C19 inh 62, CYP2C9 inh 84
CCOC(=O)c1c(C)[nH]c(C(=O)COC(=O)CSCC(=O)N(CC)CC)c1C	none
COc1cc(Cn2c(C(=O)O)cc3sccc32)cc(OC)c1OC	CYP2C19 inh 71
COC(=O)c1c(CCl)noc1C(=O)NCC1CCCO1 (stereo not drawn)	none
CCN(Cc1ccccc1)C(=O)Cn1c(=O)n(CC(=O)NCc2ccco2)c(=O)c2sccc21	CYP2C9 inh 82
CCc1cc(-c2n[nH]c(=S)n2-c2ccccc2C)cs1	CYP2C9 inh 52.1
CCCNC(=O)CSc1nc(-c2cccs2)cc(C(F)(F)F)n1	CYP2C19 inh 68, CYP2C9 inh 77
COC(=O)Nc1nnc(Cc2ccc(Cl)cc2)s1	none
COc1ccccc1CC1(C)NC(=O)N(CC(=O)Nc2cc(C)on2)C1=O (stereo not drawn)	none
Cc1sc2nc(C(C)C)nc(SCC(=O)NCc3ccco3)c2c1C	CYP2C19 inh 77.6, CYP2C9 inh 82.2
COc1cc(NC(=O)c2cc(-c3cccnc3)nc3ccc(C)cc23)c(OC)cc1Cl	none
Cn1c(C(=O)N2CCN(C3CCCCC3)CC2)cc2c(=O)n(C)c3ccccc3c21	none
O=C(NCCc1ccccc1)C1CCCN(S(=O)(=O)c2cccs2)C1 (stereo not drawn)	CYP2C9 inh 86
COc1nc(-c2ccccc2)ccc1-c1noc(COc2ccccc2)n1	none
COc1ccc(C(=O)Nc2oc(-c3ccccc3)c(-c3ccccc3)c2C#N)cc1	CYP2C9 inh 77
CCN(CC)S(=O)(=O)c1ccc(Cl)c(C(=O)NC)c1	none
CCn1nc(C(=O)NC2=NCCS2)c2ccccc2c1=O	none
CC(C)c1nc(SCC(=O)NCc2ccccc2)n[nH]1	CYP2C19 inh 54.2
CC(C)OCCCNC(=O)c1ccccc1Oc1ccccc1	none
Cc1ccc(O)c(Sc2cc(C)ccc2O)c1	PLAP activator 2.5, CYP2C19 inh 97, CYP2C9 inh 96
CC1(C(=O)O)CCC(C(=O)N2CCOCC2)C1(C)C (stereo not drawn)	none
CN(C)CCCn1c(NCc2ccc3c(c2)OCO3)nc2ccccc21	none
O=C(Nc1ccc(F)cc1F)c1ccc(-n2cncn2)nc1	CYP2C19 inh 100, CYP2C9 inh 76
COC(=O)c1cc2sccc2n1CC(=O)Nc1ccc(OC)c(OC)c1OC	CYP2C19 inh 91, CYP2C9 inh 88
O=C(c1ccc2c(c1)OCCCO2)c1cccs1	CYP2C19 inh 74, CYP2C9 inh 60
CCc1cccc(CC)c1NC(=O)C1CC(=O)N(c2ccc3c(c2)OCCO3)C1 (stereo not drawn)	CYP2C19 inh 74, CYP2C9 inh 89
Cc1cc(NC(=O)CSc2nc3ccccc3s2)no1	none
COc1ccc(N2CCN(S(=O)(=O)c3ccc(Cl)c(C(F)(F)F)c3)CC2)cc1	none
CN(C)/C=C(/C(=O)c1ccc(Cl)cc1)S(=O)(=O)c1ccc(Cl)cc1	CYP2C19 inh 62
Cc1c(C(=O)NCc2ccccc2)oc2ccc(S(=O)(=O)N3CCC4(CC3)OCCO4)cc12	CYP2C9 inh 55
Cc1ccc(C)c(N2CCN(C(=O)C3CCCN(S(=O)(=O)c4cnc[nH]4)C3)CC2)c1 (stereo not drawn)	none
Cn1c(C(=O)NCc2ccc3c(c2)OCO3)cc2sccc21	CYP2C19 inh 79.5, CYP2C9 inh 74.9
COc1ccc(NC(C)=O)cc1NC(=O)CSc1nc2ncccc2[nH]1	PLAP activator 2.4, CYP2C9 inh 56
CCOCC(=O)Nc1nnc(C2CCCCC2)s1	none

Screens (PubChem BioAssay)
